# From the supplement of paper PMC11732987, “Enantioselective OTUD7B fragment discovery through chemoproteomics screening and high-throughput optimisation” (Communications Chemistry, 2025)
# Unmarked numbers belong to inactive results.
# Legend:
# Test in all cases: log2 ratio of Biotin-Ahx-Ub-VS probe labelling (fragment/DMSO); higher = less target engagement (more negative = stronger competition), active = hit call of the paper (q ≤ 0.05, log2 ratio ≤ -1)
# Details in all cases: compound concentration: 200 uM; treatment time: 3 h
# [1] = molecular target: T1, USP19 (UniProt O94966)
# T1 sequence (whole entry): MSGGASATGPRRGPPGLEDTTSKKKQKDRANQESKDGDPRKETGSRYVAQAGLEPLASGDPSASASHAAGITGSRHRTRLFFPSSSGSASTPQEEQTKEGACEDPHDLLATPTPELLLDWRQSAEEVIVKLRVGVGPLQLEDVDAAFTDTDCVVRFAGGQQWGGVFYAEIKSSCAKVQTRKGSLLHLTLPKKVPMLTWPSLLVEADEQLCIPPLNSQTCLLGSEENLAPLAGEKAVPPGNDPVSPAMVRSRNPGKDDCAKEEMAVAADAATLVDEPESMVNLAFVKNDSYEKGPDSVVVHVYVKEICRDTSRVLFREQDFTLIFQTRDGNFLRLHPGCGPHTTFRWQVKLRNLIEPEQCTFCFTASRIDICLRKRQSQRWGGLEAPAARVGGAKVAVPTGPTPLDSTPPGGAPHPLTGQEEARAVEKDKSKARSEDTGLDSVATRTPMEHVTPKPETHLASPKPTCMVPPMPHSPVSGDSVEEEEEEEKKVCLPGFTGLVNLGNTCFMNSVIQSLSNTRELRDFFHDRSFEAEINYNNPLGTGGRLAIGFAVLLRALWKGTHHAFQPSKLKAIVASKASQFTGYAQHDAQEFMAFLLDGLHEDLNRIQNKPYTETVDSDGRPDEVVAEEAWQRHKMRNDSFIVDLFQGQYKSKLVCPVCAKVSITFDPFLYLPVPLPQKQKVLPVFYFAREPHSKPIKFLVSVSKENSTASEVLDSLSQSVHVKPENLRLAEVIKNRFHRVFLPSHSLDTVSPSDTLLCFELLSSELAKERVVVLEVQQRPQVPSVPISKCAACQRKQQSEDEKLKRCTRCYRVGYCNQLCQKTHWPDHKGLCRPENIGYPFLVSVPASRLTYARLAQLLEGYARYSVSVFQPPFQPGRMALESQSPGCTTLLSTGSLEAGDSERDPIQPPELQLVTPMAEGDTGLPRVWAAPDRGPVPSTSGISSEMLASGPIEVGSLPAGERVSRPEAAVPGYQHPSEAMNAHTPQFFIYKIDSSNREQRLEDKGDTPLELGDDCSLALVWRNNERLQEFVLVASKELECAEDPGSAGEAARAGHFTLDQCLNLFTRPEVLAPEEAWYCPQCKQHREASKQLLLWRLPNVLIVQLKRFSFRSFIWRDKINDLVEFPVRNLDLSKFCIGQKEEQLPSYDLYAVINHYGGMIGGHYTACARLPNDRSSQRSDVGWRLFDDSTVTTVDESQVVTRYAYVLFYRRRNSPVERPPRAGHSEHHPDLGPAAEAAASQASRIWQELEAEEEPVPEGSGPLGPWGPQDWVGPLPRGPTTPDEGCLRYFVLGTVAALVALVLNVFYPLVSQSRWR
# Outline: (§1)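 In triplicate, 495 µg of HEK293T lysate per sample was incubated with fragment at 200 µM or vehicle for 3 h. Biotin-Ahx-Ub-VS was then added to 0.5 µM final for 1 h, and labelled DUBs were captured with NeutrAvidin, digested with LysC and trypsin, and measured by diaPASEF LC-MS/MS. Data are average log2 fragment/vehicle ratios by unpaired t-test from global-median-normalised Spectronaut label-free quantities, restricted to proteins with ≥2 unique peptides.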
# [2] = molecular target: USP24 (UniProt Q9UPU5)
# Outline: as §1
# [3] = molecular target: T2, USP25 (UniProt Q9UHP3)
# T2 sequence (whole entry): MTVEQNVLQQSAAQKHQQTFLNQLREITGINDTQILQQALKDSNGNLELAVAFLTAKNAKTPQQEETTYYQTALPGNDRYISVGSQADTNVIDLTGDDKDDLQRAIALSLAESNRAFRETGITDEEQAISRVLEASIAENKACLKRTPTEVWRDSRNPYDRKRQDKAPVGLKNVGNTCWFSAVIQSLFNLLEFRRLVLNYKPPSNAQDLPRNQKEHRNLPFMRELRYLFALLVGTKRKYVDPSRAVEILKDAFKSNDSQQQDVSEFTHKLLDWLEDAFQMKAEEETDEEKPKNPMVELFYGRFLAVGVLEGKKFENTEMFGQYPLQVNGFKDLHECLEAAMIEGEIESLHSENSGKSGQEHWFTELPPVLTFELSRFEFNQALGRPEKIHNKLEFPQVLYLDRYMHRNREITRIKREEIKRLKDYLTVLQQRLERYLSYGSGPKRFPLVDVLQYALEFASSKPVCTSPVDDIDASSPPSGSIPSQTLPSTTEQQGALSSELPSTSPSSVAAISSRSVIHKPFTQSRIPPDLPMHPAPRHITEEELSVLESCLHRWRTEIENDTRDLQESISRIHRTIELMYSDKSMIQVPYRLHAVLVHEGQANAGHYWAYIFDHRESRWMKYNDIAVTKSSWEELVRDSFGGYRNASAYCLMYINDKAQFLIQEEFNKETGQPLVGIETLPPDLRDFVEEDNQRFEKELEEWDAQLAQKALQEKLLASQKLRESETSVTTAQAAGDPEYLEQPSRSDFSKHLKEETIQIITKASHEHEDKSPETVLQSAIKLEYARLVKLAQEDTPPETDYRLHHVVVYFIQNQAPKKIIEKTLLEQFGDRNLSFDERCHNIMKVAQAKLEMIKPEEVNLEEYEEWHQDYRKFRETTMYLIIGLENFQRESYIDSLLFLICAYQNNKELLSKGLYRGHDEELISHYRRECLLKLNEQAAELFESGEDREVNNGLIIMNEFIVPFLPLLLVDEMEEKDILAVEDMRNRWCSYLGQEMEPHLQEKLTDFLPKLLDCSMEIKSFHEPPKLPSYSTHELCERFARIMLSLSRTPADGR
# Outline: as §1
# [4] = molecular target: T3, USP28 (UniProt Q96RU2)
# T3 sequence (whole entry): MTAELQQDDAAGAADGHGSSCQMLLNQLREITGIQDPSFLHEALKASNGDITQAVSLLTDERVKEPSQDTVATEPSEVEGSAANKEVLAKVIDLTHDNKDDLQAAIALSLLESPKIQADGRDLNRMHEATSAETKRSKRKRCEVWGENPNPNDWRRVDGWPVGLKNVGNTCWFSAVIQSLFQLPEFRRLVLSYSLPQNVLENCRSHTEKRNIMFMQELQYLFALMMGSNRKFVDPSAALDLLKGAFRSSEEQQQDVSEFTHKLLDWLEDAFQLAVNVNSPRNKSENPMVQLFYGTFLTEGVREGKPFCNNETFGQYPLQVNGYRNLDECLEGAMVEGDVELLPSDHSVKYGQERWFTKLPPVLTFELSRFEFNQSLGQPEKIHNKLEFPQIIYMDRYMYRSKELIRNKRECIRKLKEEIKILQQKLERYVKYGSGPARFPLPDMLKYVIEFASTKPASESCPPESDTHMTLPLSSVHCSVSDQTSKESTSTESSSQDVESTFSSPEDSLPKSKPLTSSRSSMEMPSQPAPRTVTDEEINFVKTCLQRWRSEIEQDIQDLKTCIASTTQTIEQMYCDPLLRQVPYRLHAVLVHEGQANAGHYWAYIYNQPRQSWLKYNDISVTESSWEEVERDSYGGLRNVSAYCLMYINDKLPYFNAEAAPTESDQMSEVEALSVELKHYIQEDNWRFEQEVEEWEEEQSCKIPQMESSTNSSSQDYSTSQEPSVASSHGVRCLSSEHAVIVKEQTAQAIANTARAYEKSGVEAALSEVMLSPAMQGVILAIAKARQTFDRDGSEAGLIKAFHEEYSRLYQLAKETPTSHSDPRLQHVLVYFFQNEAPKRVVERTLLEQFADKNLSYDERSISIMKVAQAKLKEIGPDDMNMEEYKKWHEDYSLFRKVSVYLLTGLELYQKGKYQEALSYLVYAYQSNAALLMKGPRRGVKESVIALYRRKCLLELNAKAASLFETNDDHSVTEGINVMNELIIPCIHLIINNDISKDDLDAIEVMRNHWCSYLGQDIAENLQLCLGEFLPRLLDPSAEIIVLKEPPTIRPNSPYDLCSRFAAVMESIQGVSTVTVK
# Outline: as §1
# USP24, sequence (Q9UPU5 whole entry): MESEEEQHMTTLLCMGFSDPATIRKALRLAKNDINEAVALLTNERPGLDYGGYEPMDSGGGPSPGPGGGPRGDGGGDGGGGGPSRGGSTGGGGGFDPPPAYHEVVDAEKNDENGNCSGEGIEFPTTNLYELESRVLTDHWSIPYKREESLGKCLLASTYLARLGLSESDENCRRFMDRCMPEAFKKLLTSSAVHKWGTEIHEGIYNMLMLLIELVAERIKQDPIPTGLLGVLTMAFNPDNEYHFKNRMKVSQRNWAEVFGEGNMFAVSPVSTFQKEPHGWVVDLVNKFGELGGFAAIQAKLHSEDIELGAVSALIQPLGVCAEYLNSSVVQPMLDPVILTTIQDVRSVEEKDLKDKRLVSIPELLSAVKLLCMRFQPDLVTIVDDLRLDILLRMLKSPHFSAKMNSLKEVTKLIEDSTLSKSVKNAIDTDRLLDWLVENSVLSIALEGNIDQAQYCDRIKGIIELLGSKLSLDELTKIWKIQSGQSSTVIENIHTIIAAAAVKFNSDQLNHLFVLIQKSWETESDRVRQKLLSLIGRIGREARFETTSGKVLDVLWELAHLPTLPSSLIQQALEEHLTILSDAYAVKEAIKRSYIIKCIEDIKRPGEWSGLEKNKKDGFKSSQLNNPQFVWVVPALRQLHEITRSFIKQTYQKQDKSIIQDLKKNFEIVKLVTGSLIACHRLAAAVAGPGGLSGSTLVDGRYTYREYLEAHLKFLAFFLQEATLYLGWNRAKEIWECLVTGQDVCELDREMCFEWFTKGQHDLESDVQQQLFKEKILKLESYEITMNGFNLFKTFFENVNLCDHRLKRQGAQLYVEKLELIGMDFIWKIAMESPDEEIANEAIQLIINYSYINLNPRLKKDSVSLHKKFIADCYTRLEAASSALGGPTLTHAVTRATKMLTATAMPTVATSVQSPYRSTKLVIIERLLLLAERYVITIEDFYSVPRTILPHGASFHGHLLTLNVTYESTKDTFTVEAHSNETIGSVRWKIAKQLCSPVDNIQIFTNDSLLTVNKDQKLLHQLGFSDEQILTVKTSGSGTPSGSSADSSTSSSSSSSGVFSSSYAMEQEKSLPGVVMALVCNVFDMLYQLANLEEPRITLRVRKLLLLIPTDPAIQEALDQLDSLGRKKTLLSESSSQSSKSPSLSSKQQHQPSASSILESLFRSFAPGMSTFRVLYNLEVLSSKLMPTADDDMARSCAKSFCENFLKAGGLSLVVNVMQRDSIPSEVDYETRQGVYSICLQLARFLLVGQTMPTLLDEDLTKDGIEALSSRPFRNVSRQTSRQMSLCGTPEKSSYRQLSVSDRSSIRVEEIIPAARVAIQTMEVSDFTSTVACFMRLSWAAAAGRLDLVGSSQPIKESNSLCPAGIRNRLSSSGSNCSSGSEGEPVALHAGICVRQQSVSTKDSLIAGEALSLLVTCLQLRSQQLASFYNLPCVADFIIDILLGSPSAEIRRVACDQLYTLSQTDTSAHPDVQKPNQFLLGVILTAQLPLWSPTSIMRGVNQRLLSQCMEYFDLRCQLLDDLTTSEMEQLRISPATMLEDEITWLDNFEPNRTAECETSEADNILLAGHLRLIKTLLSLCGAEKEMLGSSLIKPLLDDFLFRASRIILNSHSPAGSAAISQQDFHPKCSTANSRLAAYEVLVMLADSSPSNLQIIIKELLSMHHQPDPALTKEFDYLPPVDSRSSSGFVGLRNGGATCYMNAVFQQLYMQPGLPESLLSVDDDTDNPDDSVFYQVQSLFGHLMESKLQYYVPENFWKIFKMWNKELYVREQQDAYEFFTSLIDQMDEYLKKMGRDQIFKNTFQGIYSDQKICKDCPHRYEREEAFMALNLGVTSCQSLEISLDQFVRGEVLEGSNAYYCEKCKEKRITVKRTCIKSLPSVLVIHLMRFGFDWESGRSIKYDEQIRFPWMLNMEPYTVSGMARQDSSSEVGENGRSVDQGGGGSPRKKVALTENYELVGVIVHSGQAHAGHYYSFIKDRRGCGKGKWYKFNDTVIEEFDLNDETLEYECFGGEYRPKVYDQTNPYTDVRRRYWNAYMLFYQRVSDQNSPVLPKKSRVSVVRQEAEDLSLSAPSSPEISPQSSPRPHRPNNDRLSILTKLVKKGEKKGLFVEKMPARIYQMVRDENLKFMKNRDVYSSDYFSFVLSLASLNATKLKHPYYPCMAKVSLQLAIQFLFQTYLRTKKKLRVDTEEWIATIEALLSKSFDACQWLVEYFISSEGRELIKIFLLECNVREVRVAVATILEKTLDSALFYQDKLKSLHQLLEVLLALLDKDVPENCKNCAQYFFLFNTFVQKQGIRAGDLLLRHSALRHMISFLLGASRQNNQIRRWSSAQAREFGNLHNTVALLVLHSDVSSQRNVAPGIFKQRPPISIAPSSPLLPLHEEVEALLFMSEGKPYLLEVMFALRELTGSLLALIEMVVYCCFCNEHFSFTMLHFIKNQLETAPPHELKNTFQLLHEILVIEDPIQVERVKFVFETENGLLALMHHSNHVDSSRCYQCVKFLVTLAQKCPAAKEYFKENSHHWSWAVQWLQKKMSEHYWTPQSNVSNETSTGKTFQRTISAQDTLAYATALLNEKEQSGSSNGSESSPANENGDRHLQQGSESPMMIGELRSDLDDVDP
structure (smiles),measurement,setting,value
O=C(CCl)N1CC=C(c2c[nH]c3ccccc23)CC1,log2 ratio of Biotin-Ahx-Ub-VS probe labelling,[1],-1.72 (active)
same,log2 ratio of Biotin-Ahx-Ub-VS probe labelling,[2],-1.48 (active)
same,log2 ratio of Biotin-Ahx-Ub-VS probe labelling,[3],-0.457
same,log2 ratio of Biotin-Ahx-Ub-VS probe labelling,[4],-1.1 (active)
